Test results from PubChem BioAssay AID1159580 (chemical genetic matrix, 2015).
Screen size: about 5,500 compounds; about 2,000 (36%) were called active. Inconclusive results (about 18%) are left out. Cut-off read from the data, not from the text of the source: active = normalized growth mostly below about 0.91 (no sharp cut-off); inconclusive = no clear call, values can overlap the other calls; inactive = mostly above about 0.92. The list shows a part of the results.

Assay: chemical genetic growth profiling, strain panel (AID 1159580);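 note: tested at 20 µM; growth read once vehicle control cultures reached saturation at 30 °C; 1 = growth at the plate median or of vehicle wells; lower values mean less growth of the strain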
Settings: growth OD

Measured: normalized growth

COc1cc([C@@H]2c3cc4c(cc3[C@H](OC(C)=O)[C@H]3COC(=O)[C@H]23)OCO4)cc(OC)c1OC
inactive: S. cerevisiae deletion strains, locus YJR066W, strain TOR1, stronger effect = lower value 0.932 | S. cerevisiae deletion strains, locus YKL009W, strain mrt4, stronger effect = lower value 0.972 | S. cerevisiae deletion strains, locus YKL068W, stronger effect = lower value 0.988 | S. cerevisiae deletion strains, locus YKL085W, strain MDH1 (second series), stronger effect = lower value 1 | S. cerevisiae deletion strains, locus YKL085W, strain MDH1, stronger effect = lower value 1 | S. cerevisiae deletion strains, locus YKL160W, strain elf1, stronger effect = lower value 0.999 | S. cerevisiae deletion strains, locus YKL190W, strain CNB1, stronger effect = lower value 1 | S. cerevisiae deletion strains, locus YKR001C, strain vps1, stronger effect = lower value 0.976 | S. cerevisiae deletion strains, locus YKR026C, strain gcn3, stronger effect = lower value 1.01 | S. cerevisiae deletion strains, locus YKR091W, strain srl3, stronger effect = lower value 1.01 | S. cerevisiae deletion strains, locus YLL001W, strain dnm1, stronger effect = lower value 1 | S. cerevisiae deletion strains, locus YLL026W, stronger effect = lower value 1.01 | S. cerevisiae deletion strains, locus YLL041C, strain sdh2, stronger effect = lower value 1.01 | S. cerevisiae deletion strains, locus YLR027C, strain aat2, stronger effect = lower value 1 | S. cerevisiae deletion strains, locus YLR039C, strain RIC1, stronger effect = lower value 0.954 | S. cerevisiae deletion strains, locus YLR058C, strain SHM2, stronger effect = lower value 0.998 | S. cerevisiae deletion strains, locus YLR102C, strain apc9, stronger effect = lower value 0.974 | S. cerevisiae deletion strains, locus YLR113W, strain HOG1, stronger effect = lower value 1.07 | S. cerevisiae deletion strains, locus YLR221C, strain rsa3, stronger effect = lower value 1.01 | S. cerevisiae deletion strains, locus YLR258W, strain gsy2, stronger effect = lower value 0.997 | S. cerevisiae deletion strains, locus YLR262C, strain YPT6 (second series), stronger effect = lower value 0.914 | S. cerevisiae deletion strains, locus YLR262C, strain YPT6, stronger effect = lower value 0.933 | S. cerevisiae deletion strains, locus YLR268W, strain sec22, stronger effect = lower value 0.984 | S. cerevisiae deletion strains, locus YLR320W, strain mms22, stronger effect = lower value 1 | S. cerevisiae deletion strains, locus YLR330W, strain CHS5, stronger effect = lower value 0.994 | S. cerevisiae deletion strains, locus YLR342W, strain FKS1 (second series), stronger effect = lower value 0.995 | S. cerevisiae deletion strains, locus YLR342W, strain FKS1, stronger effect = lower value 1.01 | S. cerevisiae deletion strains, locus YLR357W, strain rsc2, stronger effect = lower value 1.06 | S. cerevisiae deletion strains, locus YLR370C, strain arc18, stronger effect = lower value 1.01 | S. cerevisiae deletion strains, locus YLR371W, strain rom2, stronger effect = lower value 0.992 | S. cerevisiae deletion strains, locus YLR384C, strain iki3, stronger effect = lower value 1.02 | S. cerevisiae deletion strains, locus YLR418C, strain cdc73, stronger effect = lower value 0.971 | S. cerevisiae deletion strains, locus YML016C, strain PPZ1, stronger effect = lower value 0.997 | S. cerevisiae deletion strains, locus YML032C, strain rad52, stronger effect = lower value 0.97 | S. cerevisiae deletion strains, locus YML120C, strain ndi1, stronger effect = lower value 1 | S. cerevisiae deletion strains, locus YML124C, strain tub3, stronger effect = lower value 0.984 | S. cerevisiae deletion strains, locus YMR058W, strain fet3, stronger effect = lower value 1.01 | S. cerevisiae deletion strains, locus YMR078C, strain ctf18, stronger effect = lower value 0.99 | S. cerevisiae deletion strains, locus YMR125W, strain sto1, stronger effect = lower value 1.01 | S. cerevisiae deletion strains, locus YMR129W, stronger effect = lower value 1 | S. cerevisiae deletion strains, locus YMR205C, strain PFK2, stronger effect = lower value 1.02 | S. cerevisiae deletion strains, locus YMR223W, strain ubp8, stronger effect = lower value 0.974 | S. cerevisiae deletion strains, locus YMR231W, strain pep5, stronger effect = lower value 0.997 | S. cerevisiae deletion strains, locus YMR307W, strain GAS1, stronger effect = lower value 1.02 | S. cerevisiae deletion strains, locus YNL067W, strain RPL9B, stronger effect = lower value 1.01 | S. cerevisiae deletion strains, locus YNL071W, strain lat1, stronger effect = lower value 1.01 | S. cerevisiae deletion strains, locus YNL128W, strain TEP1, stronger effect = lower value 0.992 | S. cerevisiae deletion strains, locus YNL183C, strain NPR1, stronger effect = lower value 0.993 | S. cerevisiae deletion strains, locus YNL209W, strain ssb2, stronger effect = lower value 0.996 | S. cerevisiae deletion strains, locus YNL233W, strain BNI4, stronger effect = lower value 0.997 | S. cerevisiae deletion strains, locus YNL248C, strain rpa49, stronger effect = lower value 1.01 | S. cerevisiae deletion strains, locus YNL250W, strain rad50, stronger effect = lower value 0.985 | S. cerevisiae deletion strains, locus YNL271C, strain bni1, stronger effect = lower value 0.983 | S. cerevisiae deletion strains, locus YNL298W, strain CLA4, stronger effect = lower value 0.997 | S. cerevisiae deletion strains, locus YNL307C, strain MCK1, stronger effect = lower value 0.98 | S. cerevisiae deletion strains, locus YNL322C, strain KRE1 (second series), stronger effect = lower value 1.03 | S. cerevisiae deletion strains, locus YNR049C, strain mso1, stronger effect = lower value 1 | S. cerevisiae deletion strains, locus YNR052C, strain pop2, stronger effect = lower value 0.973 | S. cerevisiae deletion strains, locus YOL006C, strain TOP1, stronger effect = lower value 0.861 | S. cerevisiae deletion strains, locus YOL012C, strain htz1 1.23 | S. cerevisiae deletion strains, locus YOL147C, strain pex11, stronger effect = lower value 0.981 | S. cerevisiae deletion strains, locus YOR001W, strain rrp6, stronger effect = lower value 1 | S. cerevisiae deletion strains, locus YOR061W, strain CKA2, stronger effect = lower value 0.994 | S. cerevisiae deletion strains, locus YOR069W, strain VPS5, stronger effect = lower value 0.99 | S. cerevisiae deletion strains, locus YOR070C, strain gyp1, stronger effect = lower value 1.01 | S. cerevisiae deletion strains, locus YOR080W, strain dia2, stronger effect = lower value 1 | S. cerevisiae deletion strains, locus YOR083W, strain WHI5, stronger effect = lower value 1 | S. cerevisiae deletion strains, locus YOR106W, strain vam3, stronger effect = lower value 1.02 | S. cerevisiae deletion strains, locus YOR136W, strain idh2, stronger effect = lower value 0.98 | S. cerevisiae deletion strains, locus YOR144C, strain elg1, stronger effect = lower value 0.99 | S. cerevisiae deletion strains, locus YOR184W, strain ser1, stronger effect = lower value 1.01 | S. cerevisiae deletion strains, locus YOR231W, strain MKK1, stronger effect = lower value 0.972 | S. cerevisiae deletion strains, locus YOR265W, strain rbl2, stronger effect = lower value 1.01 | S. cerevisiae deletion strains, locus YOR270C, strain vph1, stronger effect = lower value 0.921 | S. cerevisiae deletion strains, locus YOR290C, strain snf2, stronger effect = lower value 1 | S. cerevisiae deletion strains, locus YOR316C, strain cot1, stronger effect = lower value 0.992 | S. cerevisiae deletion strains, locus YPL051W, strain arl3, stronger effect = lower value 1 | S. cerevisiae deletion strains, locus YPL078C, strain atp4, stronger effect = lower value 0.998 | S. cerevisiae deletion strains, locus YPL106C, strain sse1, stronger effect = lower value 1.02 | S. cerevisiae deletion strains, locus YPL240C, strain hsp82, stronger effect = lower value 1.01 | S. cerevisiae deletion strains, locus YPL256C, strain CLN2, stronger effect = lower value 0.986 | S. cerevisiae deletion strains, locus YPR119W, strain clb2, stronger effect = lower value 0.986 | S. cerevisiae deletion strains, locus YPR141C, strain kar3, stronger effect = lower value 0.98 | S. cerevisiae deletion strains, locus YPR163C, strain tif3, stronger effect = lower value 0.991 | S. cerevisiae deletion strains, locus YPR167C, strain met16, stronger effect = lower value 0.969 | S. cerevisiae deletion strains, strain wtn01, stronger effect = lower value 1 | S. cerevisiae strains, strain wild type, stronger effect = lower value 1
